The values that follow come from PubChem BioAssay (Tox21).

Values joined by “and” are separate entries in the source; they are usually repeats but may differ in a detail not shown here. Equal values may be shown once. Records with an inconclusive call do not appear. Entries that show only a call come without a potency. Some compounds were tested as several samples or in several runs, with calls that do not always agree. Active and inactive are the calls of the source. Calls come from the whole dose curve; as a rule, active = well fitted curve in the direction sought with a large enough effect in the repeat runs; inconclusive = weak or mixed curves; inactive = no such curve, though single readings can be large; an effect the other way counts as inactive or inconclusive.
Potency is the fitted concentration of half-maximal effect.

One assay can be described thus: qHTS RealTime-Glo MT Cell Viability Assay in HepG2 cells - 40 hour (AID 1224870). Note: nearly all actives have a fitted effect of over 50% in size. Particulars: RealTime-Glo luminescence; series mostly up to 76.8 µM. The method in brief: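 HepG2 cells mixed with RealTime-Glo MT reagents (NanoLuc plus cell-permeant prosubstrate) were seeded at 600 cells/well, incubated 5 h at 37 C/5% CO2, then pinned with compounds in DMSO; nonlytic luminescence tracked viability during 40 h treatment.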
As for `c1ccc(Sc2ccccc2)cc1`, the Potency result was “inactive”.

In the case of `CC(CN(C)C)CN1c2ccccc2CCc2ccccc21` (stereo unspecified), the Potency entry is “inactive”.

In the case of `Oc1c(Br)cc(Br)c2cccnc12`, the Potency entry was “inactive”.

Regarding `CCC(C)(C)c1cc(O)c(C(C)(C)CC)cc1O`, the Potency result was “inactive”.

As for `O=C1c2c(O)ccc(O)c2C(=O)c2c(NCCNCCO)ccc(NCCNCCO)c21`, the Potency was 7.56 µM (active).

In the case of `CCCOc1sc(C(=O)N2CCC(c3cc(CN)ccc3F)CC2)c(C)c1Br`, the Potency was 28.3 µM (active).

`CCCCCCCC(C)=O`: the Potency result is “inactive”.

Regarding `C=CCCCCCCC=C`, the Potency result is “inactive”.

Consider `COc1ccc(-n2nc(CCC(=O)N(C)O)cc2-c2ccc(Cl)cc2)cc1`, for which the Potency result is “inactive”.

Another assay in a line: A CellTox Green Cytotoxicity Assay to monitor cytotoxicity in HEK293 cells - 40 hour (AID 1224871). Note: nearly all actives have a fitted effect of over 45% in size. To be noted: CellTox Green fluorescence; series mostly up to 76.8 µM. The method in brief: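 Nonlytic real-time cytotoxicity: HEK293 + CellTox Green reagent plated, 5 h preincubation, pintool compound addition (23 nL in DMSO), 37 C for 40 h, fluorescence measured at successive time points.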
Consider `Clc1cccnc1`, for which the Potency entry is “inactive”.

As for `C=C[C@](C)(O)CC[C@@H]1[C@@]2(C)CCCC(C)(C)[C@@H]2CC[C@@]1(C)O`, the Potency is 43.6 µM (active).

On to `CC(O)C#CC(C)O` (stereo unspecified), for which the Potency was 54.4 µM (active).

Regarding `Cc1nc(Nc2ncc(C(=O)Nc3c(C)cccc3Cl)s2)cc(N2CCN(CCO)CC2)n1`, the Potency result was “inactive”.

As to `Clc1nc2ccccc2s1`, the Potency entry was “inactive”.

As to `COCC(=O)O[C@]1(CCN(C)CCCc2nc3ccccc3[nH]2)CCc2cc(F)ccc2[C@@H]1C(C)C`, the Potency is 19 µM (active).

Consider `O=C(O)CCn1c2c(c3ccccc31)C[C@H](NS(=O)(=O)c1ccc(F)cc1)CC2`, for which the Potency entry was “inactive”.

Regarding `CC(C)=CC1CC(C)CCO1` (stereo unspecified), the Potency entry is “inactive”.

Regarding `S=C(SSSSSSC(=S)N1CCCCC1)N1CCCCC1`, the Potency was 0.241 µM (active).

Take `CCC(=O)CC(C)CC` (stereo unspecified): the cytotoxicity increase is 5.38% [at 0.29 µM] (inactive).

As to `O=Cc1ccc(F)cc1`, the Potency result is “inactive”.

With `Cc1ccc(CCn2c3c(c4cc(Cl)ccc42)CN(C)CC3)cn1`, the Potency result is “inactive”.

Turning to `Clc1ccccc1CN1CCc2sccc2C1`, the Potency entry was “inactive”.

On to `Cc1cn[nH]c1`, for which the Potency entry was “inactive”.

In the case of `CCOB(OCC)OCC`, the Potency result was “inactive”.

Turning to `CCCCC(CC)COC(=O)c1ccc(O)cc1` (stereo unspecified), the Potency is 43.5 µM (active) and 21.9 µM (active).

In the case of `CC(=O)Nc1ccc(O)cc1`, the Potency entry was “inactive”.

With `C=CC(=C)CCC=C(C)C`, the Potency result is “inactive”.

With `c1ccc(Sc2ccccc2)cc1`, the Potency entry is “inactive”.

For `CC(CN(C)C)CN1c2ccccc2CCc2ccccc21` (stereo unspecified), the Potency result is “inactive”.

`CN(C)CCCN1c2ccccc2CCc2ccccc21`: the Potency was 43.6 µM (active) and inactive.

As for `CCOC(=O)C1=C(C)NC(C)=C(C(=O)OCC)C1c1ccccc1/C=C/C(=O)OC(C)(C)C`, the Potency entry was “inactive”.

With `O=C1c2c(O)ccc(O)c2C(=O)c2c(NCCNCCO)ccc(NCCNCCO)c21`, the Potency result is “inactive”.

Consider `CCCOc1sc(C(=O)N2CCC(c3cc(CN)ccc3F)CC2)c(C)c1Br`, for which the Potency was 31.8 µM (active).

In the case of `CCCCCCCC(C)=O`, the Potency entry is “inactive”.

`C=CCCCCCCC=C`: the Potency result was “inactive”.

In the case of `CC(=O)OC(OC(C)=O)c1ccc([N+](=O)[O-])o1`, the Potency is 49.8 µM (active).

On to `Cc1cc(C)c(C=O)c(C)c1`, for which the Potency entry was “inactive”.

A further assay in a line: qHTS RealTime-Glo MT Cell Viability Assay in HEK293 cells - 16 hour (AID 1224872). For activity change, negative = cytotoxicity: top concentration of the series differs between compounds. Note: nearly all actives have a fitted effect of over 50% in size. Particulars: RealTime-Glo luminescence; series mostly up to 76.8 µM. An outline of the steps: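 HEK293 cells were seeded at 600 cells/well together with NanoLuc luciferase and cell-permeant prosubstrate, preincubated 5 h at 37 C/5% CO2, then given compound in DMSO by pintool. Luminescence from viable-cell prosubstrate reduction was read repeatedly over 40 h.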
A general note: Quantitative high-throughput screening tests each substance at several concentrations.
In the case of `Clc1cccnc1`, the Potency result is “inactive”.

In the case of `C=C[C@](C)(O)CC[C@@H]1[C@@]2(C)CCCC(C)(C)[C@@H]2CC[C@@]1(C)O`, the Potency was 19.5 µM (active).

Regarding `Clc1nc2ccccc2s1`, the Potency entry is “inactive”.

Regarding `COCC(=O)O[C@]1(CCN(C)CCCc2nc3ccccc3[nH]2)CCc2cc(F)ccc2[C@@H]1C(C)C`, the Potency was 5.35 µM (active).

Regarding `O=C(O)CCn1c2c(c3ccccc31)C[C@H](NS(=O)(=O)c1ccc(F)cc1)CC2`, the Potency entry is “inactive”.

In the case of `CC(C)=CC1CC(C)CCO1` (stereo unspecified), the Potency entry is “inactive”.

In the case of `S=C(SSSSSSC(=S)N1CCCCC1)N1CCCCC1`, the Potency is 13.6 µM (active).

Regarding `CCC(=O)CC(C)CC` (stereo unspecified), the activity change, negative = cytotoxicity was 5.55% [at 0.29 µM] (inactive).

Take `O=Cc1ccc(F)cc1`: the Potency result was “inactive”.

As for `CCOC(=O)N1CCC(=C2c3ccc(Cl)cc3CCc3cccnc32)CC1`, the Potency is 21.9 µM (active) and 8.49 µM (active).

In the case of `Cc1cn[nH]c1`, the Potency entry was “inactive”.

On to `CCCCC(CC)COC(=O)c1ccc(O)cc1` (stereo unspecified), for which the Potency is 54.7 µM (active).

On to `CC(=O)Nc1ccc(O)cc1`, for which the Potency entry is “inactive”.

`C=CC(=C)CCC=C(C)C`: the Potency entry was “inactive”.

As for `c1ccc(Sc2ccccc2)cc1`, the Potency result is “inactive”.

Turning to `CC(CN(C)C)CN1c2ccccc2CCc2ccccc21` (stereo unspecified), the Potency result was “inactive”.

On to `CN(C)CCCN1c2ccccc2CCc2ccccc21`, for which the Potency result is “inactive”.

With `CCOC(=O)C1=C(C)NC(C)=C(C(=O)OCC)C1c1ccccc1/C=C/C(=O)OC(C)(C)C`, the Potency entry is “inactive”.

As for `Oc1c(Br)cc(Br)c2cccnc12`, the Potency entry was “inactive”.

On to `CCC(C)(C)c1cc(O)c(C(C)(C)CC)cc1O`, for which the Potency is 21.9 µM (active).

In the case of `O=C1c2c(O)ccc(O)c2C(=O)c2c(NCCNCCO)ccc(NCCNCCO)c21`, the Potency was 0.848 µM (active).

Turning to `CCCOc1sc(C(=O)N2CCC(c3cc(CN)ccc3F)CC2)c(C)c1Br`, the Potency is 20 µM (active).

As for `CCCCCCCC(C)=O`, the Potency entry is “inactive”.

In the case of `C=CCCCCCCC=C`, the Potency result was “inactive”.

Consider `CC(=O)OC(OC(C)=O)c1ccc([N+](=O)[O-])o1`, for which the Potency was 44.4 µM (active).

`Cc1cc(C)c(C=O)c(C)c1`: the Potency result is “inactive”.

Take `C/C=C/C=N/NC(=O)c1ccncc1`: the Potency entry is “inactive”.

As to `CCCCCCC(C)Nc1ccc(Nc2ccccc2)cc1` (stereo unspecified), the Potency was 19.5 µM (active).

Consider `COc1ccc(-n2nc(CCC(=O)N(C)O)cc2-c2ccc(Cl)cc2)cc1`, for which the Potency result is “inactive”.
